Measurements from the supplement of paper PMC13380429.

Test system: Vero E6 infected with SARS-CoV-2
Assay: inhibition of SARS-CoV-2 cytopathic effect; higher = more antiviral protection, active = above 15
Conditions: 48 h

Measured: inhibition of SARS-CoV-2 cytopathic effect

N[C@H](CO)C(=O)O [D-serine]
inactive: 1 nM -1.38% | 8.33 nM 1.46% | 100 nM -1.84% | 833.33 nM -1.45% | 10000 nM 1.69%

O[C@@H](COc1cccc2ncccc12)CN1CCN([C@@H]2c3ccccc3[C@@H]3[C@H](c4ccccc42)C3(F)F)CC1 [zosuquidar]
inactive: 1 nM -0.36% | 8.33 nM 1.65% | 100 nM 0.11% | 833.33 nM 0.85% | 10000 nM -3.28%

Cc1ccc(NC2=NCCN2)c(Cl)c1 [tolonidine]
inactive: 1 nM 1.65% | 8.33 nM 0.34% | 100 nM 0.64% | 833.33 nM -0.01% | 10000 nM 0.42%

NS(=O)(=O)NCc1csc2ccccc12
inactive: 1 nM 3.48% | 8.33 nM -0.74% | 100 nM -0.43% | 833.33 nM 3.95% | 10000 nM 2.4%

CCCC(C)(COC(N)=O)COC(=O)NC(C)C (stereo not given)
inactive: 1 nM 1.17% | 8.33 nM 2.25% | 100 nM 2.38% | 833.33 nM 4.43% | 10000 nM 0.83%

O=C(NC1CCN(CCc2c[nH]c3ccccc23)CC1)c1ccccc1 [indoramin]
inactive: 1 nM 0.38% | 8.33 nM 1.24% | 100 nM 0.6% | 833.33 nM -1.28% | 10000 nM -4.57%

O=C1C=CC[C@@H]2[C@H]3CCCN4CCC[C@@H](CN12)[C@@H]34 [sophocarpine]
inactive: 1 nM -8.47% | 8.33 nM -10.7% | 100 nM -12.4% | 833.33 nM -12.3% | 10000 nM -13.3%

Cc1[nH]c(/C=C2\C(=O)Nc3ccc(S(=O)(=O)N(C)c4cccc(Cl)c4)cc32)c(C)c1C(=O)N1CCN(C)CC1
inactive: 1 nM 2.2% | 8.33 nM 0.76% | 100 nM -0.49% | 833.33 nM 0.96% | 10000 nM -1.88%

COc1ccccc1N1CCN(CC(O)COc2cc(OC)c(OC)c(OC)c2)CC1 (stereo not given) [enciprazine]
inactive: 1 nM 0.76% | 8.33 nM 1.14% | 100 nM 0.33% | 833.33 nM -0.53% | 10000 nM -2.4%

O=C(c1ccc(F)cc1)C1CCN(CCn2c(=S)[nH]c3ccccc3c2=O)CC1 [altanserin]
inactive: 1 nM -0.65% | 8.33 nM 0.82% | 100 nM 0.34% | 833.33 nM 2.37% | 10000 nM 1%

CC(C)c1cc(CNc2nc(Nc3cc(C4CC4)[nH]n3)cc(N3CCN(C)CC3)n2)on1
inactive: 1 nM 0.13% | 8.33 nM 1.15% | 100 nM 0.48% | 833.33 nM -4.78% | 10000 nM -15%

c1ccc(-c2ccc(CNc3nc(-c4ccccn4)nnc3-c3ccccc3)cc2)cc1
inactive: 1 nM 1.58% | 8.33 nM 0.74% | 100 nM -1.15% | 833.33 nM -4.89% | 10000 nM -14.7%

Cn1c2c(c3ccccc31)CCNCC2
inactive: 1 nM 3.79% | 8.33 nM 2.27% | 100 nM -0.51% | 833.33 nM 0.96% | 10000 nM -0.01%

CC(=O)N1CCN(c2ccc(OC[C@@H]3CO[C@@](Cn4ccnc4)(c4ccc(Cl)cc4Cl)O3)cc2)CC1 (racemic) [ketoconazole]
inactive: 1 nM -0.87% | 8.33 nM -0.69% | 100 nM -1.88% | 833.33 nM 0.35% | 10000 nM 1.61%

NC1=N[C@@]2(c3cc(NC(=O)c4ccc(F)cn4)ccc3F)COC[C@H]2CS1
inactive: 1 nM -3.54% | 8.33 nM -0.32% | 100 nM -4.37% | 833.33 nM -2.3% | 10000 nM -4.47%

Cn1cc([S+](C)[O-])c(=O)c2ccc(F)cc21 (stereo not given) [flosequinan]
inactive: 1 nM -1.94% | 8.33 nM -0.91% | 100 nM 0.34% | 833.33 nM 2.01% | 10000 nM 0.19%

O=C(O)C[C@H](O)C(=O)O [malic-acid]
inactive: 1 nM -0.21% | 8.33 nM -2.53% | 100 nM -1.2% | 833.33 nM 3.51% | 10000 nM 1.76%

O=C(O)c1cccnc1Nc1cccc(C(F)(F)F)c1 [niflumic-acid]
inactive: 1 nM 1.14% | 8.33 nM 2.42% | 100 nM -0.03% | 833.33 nM 1.51% | 10000 nM 1.54%

COc1cc(-c2ncn(/C=C\C(=O)OC(C)C)n2)cc(C(F)(F)F)c1
inactive: 1 nM -1.83% | 8.33 nM -2.94% | 100 nM -8.02% | 833.33 nM -12.1% | 10000 nM -11.7%

Fc1ccc(Cn2c(NC3CCNCC3)nc3ccccc32)cc1 [tecastemizole]
inactive: 1 nM -7.23% | 8.33 nM -9.9% | 100 nM -11.8% | 833.33 nM -8.85% | 10000 nM -8.1%

CO[C@@H]1[C@H](N(C)C(=O)c2ccccc2)C[C@H]2O[C@]1(C)n1c3ccccc3c3c4c(c5c6ccccc6n2c5c31)C(=O)NC4 [midostaurin]
inactive: 1 nM -10.1% | 8.33 nM -8.56% | 100 nM -8.88% | 833.33 nM -23.9% | 10000 nM -31.5%

CCOC(=O)c1ccc(NC2CCCCC2)c(N)c1 [ferrostatin-1]
inactive: 1 nM 0.05% | 8.33 nM 3.56% | 100 nM 2.61% | 833.33 nM 2.6% | 10000 nM 2.1%

CCOC(=O)CC(=O)N1CCSC1COc1ccccc1OC (stereo not given) [moguisteine]
inactive: 1 nM -0.34% | 8.33 nM 0.03% | 100 nM -3.76% | 833.33 nM -0.38% | 10000 nM 0.52%

CNC(=O)Oc1cccc2ccccc12 [carbaril]
inactive: 1 nM -0.49% | 8.33 nM -0.59% | 100 nM 0.05% | 833.33 nM 1.22% | 10000 nM -0.51%

Cc1cc2sc(NC(=O)Cc3ccccc3)nc2cc1Cl
inactive: 1 nM 2.05% | 8.33 nM 2.12% | 100 nM 2.19% | 833.33 nM 0.81% | 10000 nM 3.87%

O=C(CCBr)N1CCN(C(=O)CCBr)CC1 [pipobroman]
inactive: 1 nM 0.26% | 8.33 nM -0.92% | 100 nM -3.06% | 833.33 nM -6.9% | 10000 nM -3.48%

CCCCCCCCCCCCCCCCO [1-hexadecanol]
inactive: 1 nM -1.82% | 8.33 nM 0.36% | 100 nM -0.66% | 833.33 nM -0.99% | 10000 nM -4.02%
